Screening data from PubChem BioAssay.
BAZ2B inh – inhibitors of human BAZ2B bromodomain; Q9UIF8; AlphaScreen BAZ2B-H3K14Ac peptide displacement; Potency, µM (top dose mostly 114 µM), for inactives: at the top dose activity change, negative = inhibition, actives largely listed as inhibitors; 360,000 tested, 4.4% active; AID 504333; further: potency means the concentration at half of the fitted maximal effect; on the % scale 0 is the no-effect control and ±100 the full control effect; nearly all actives have a fitted effect of over 60% in size
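Compounds, titrated to a top concentration of 110 uM, were incubated 30 min at room temperature with preformed BAZ2B/acetyl-K14 H3 peptide complex (50 nM each). Proximity signal was measured by AlphaScreen after 20 min with beads.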
HP1b binding inh – HP1-beta chromodomain-methylated histone interaction inhibition | P83916 | AlphaScreen HP1-beta / biotin-H3K9me3 peptide binding | Potency, µM (doses to about 114 µM), inactives show at the highest dose activity change, negative = inhibition, most hits filed as inhibitors | 390,000 tested, 0.56% active | AID 540317; further: potency means the concentration at half of the fitted maximal effect; nearly all actives have a fitted effect of over 70% in size
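HP1-beta protein (50 nM final) preincubated 30 min at room temperature with biotinylated H3(1-18)K9me3 peptide (50 nM) in PBS pH 7.4, 0.01% Tween-20, then compound added for 30 min. AlphaScreen streptavidin donor/nickel chelate acceptor beads (10 ug/mL final), 30 min dark, luminescence read.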
JMJD2A Tudor – JMJD2A Tudor domain (human) inhibition | O75164 | AlphaScreen JMJD2A-Tudor / H3K4me3 peptide binding | Potency, µM (titrated, usually from 114 µM), inactives show top-dose activity change, negative = inhibition, hits mostly inhibitors | 390,000 tested, 4.4% active; further: potency means the concentration at half of the fitted maximal effect; on the % scale 0 is the no-effect control and ±100 the full control effect; nearly all actives have a fitted effect of over 50% in size
Six1-Eya2 inh – Six1/Eya2 interaction inhibition | Q15475+O00167 | AlphaScreen GST-Six1/His-Eya2 binding, biochemical; hits give low values | activity change, % (test concentration not listed) | 360,000 tested, 0.56% active | AID 651725; in the data active means activity change below about -65%; inconclusive means mostly about -30% to -63%; further: on the % scale 0 is the no-effect control and ±100 the full control effect
Target sequence (O00167 whole entry, looked up): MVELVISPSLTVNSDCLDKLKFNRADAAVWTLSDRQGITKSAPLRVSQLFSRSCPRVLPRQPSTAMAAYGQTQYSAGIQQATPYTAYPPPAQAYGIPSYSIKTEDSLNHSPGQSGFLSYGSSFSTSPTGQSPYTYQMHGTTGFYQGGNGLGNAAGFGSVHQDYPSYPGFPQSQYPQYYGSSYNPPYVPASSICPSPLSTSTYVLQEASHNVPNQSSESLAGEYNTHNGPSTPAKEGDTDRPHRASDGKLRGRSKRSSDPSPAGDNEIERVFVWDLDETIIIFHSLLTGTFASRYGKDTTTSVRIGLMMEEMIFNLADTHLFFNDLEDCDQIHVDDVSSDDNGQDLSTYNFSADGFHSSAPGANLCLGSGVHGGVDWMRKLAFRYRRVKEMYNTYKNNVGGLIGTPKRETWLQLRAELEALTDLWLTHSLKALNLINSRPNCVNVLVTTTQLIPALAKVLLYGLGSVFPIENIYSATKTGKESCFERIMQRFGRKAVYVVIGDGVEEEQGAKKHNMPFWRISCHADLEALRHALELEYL
Target sequence (Q15475 whole entry, looked up): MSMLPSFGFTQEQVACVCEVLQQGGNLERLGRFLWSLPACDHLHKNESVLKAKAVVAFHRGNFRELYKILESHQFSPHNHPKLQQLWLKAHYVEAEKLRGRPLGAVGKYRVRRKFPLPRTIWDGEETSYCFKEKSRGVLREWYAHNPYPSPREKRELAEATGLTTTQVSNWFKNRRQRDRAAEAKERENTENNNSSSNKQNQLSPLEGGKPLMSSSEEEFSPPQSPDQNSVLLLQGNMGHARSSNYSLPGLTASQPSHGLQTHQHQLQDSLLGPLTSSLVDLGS
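Homogeneous AlphaScreen proximity assay pairing GST-Six1 with His-tagged Eya2 (added as 5X mix: 250 nM and 500 nM) in 50 mM Tris pH 8.0, 300 mM NaCl, 1 mM TCEP. Glutathione donor and nickel acceptor beads; 1 h, 37 °C, dark.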
G9a inh – G9a (human) methyltransferase inhibition; Potency, µM (series often up to 102 µM), inactives show at the top dose activity, negative = inhibition, most hits filed as inhibitors; AID 504332; G9a H3K9 monomethylation, AlphaScreen, 2 h; 350,000 tested, 8.8% active; further: potency means the concentration at half of the fitted maximal effect; on the % scale 0 is the no-effect control and ±100 the full control effect; nearly all actives have a fitted effect of over 75% in size
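Using a bead-based AlphaScreen, monomethylated H3K9 product from 2 h room-temperature reactions (G9a 20 nM, peptide 500 nM, SAM 20 uM) was detected with 0.5 ug/mL rabbit anti-H3K9me1 antibody.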
CtBP-E1A inh – inhibitors of CtBP/E1A interaction. AlphaScreen GST-E1A/His-CtBP binding, 1536-well; hits give low values. activity change, % (test concentration not listed). 340,000 tested, 0.49% active. AID 651724; in the data active means activity change below about -65%; inconclusive means mostly about -30% to -63%; further: on the % scale 0 is the no-effect control and ±100 the full control effect
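In 5 uL wells, 23 nL compound meets equimolar GST-E1A and His-CtBP (5X stock 125 nM each) for 2 h, 37 °C. Beads (5X, 50 ug/mL) then 1 h, 37 °C, dark.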
* hit, by the source's call; ? = inconclusive; nt = no result shown; ! = not confirmed by another sample; [ ] = remark or other dose. In the library only some 10% were active in any assay of this set; here they are far more common. Unless noted, the call rests on the fitted dose curve; in most records, active means well fitted inhibition curve with a large enough effect; inconclusive means small, poorly fitted or top-dose-only effect; inactive means no such curve, though single readings can be large or run the other way.

SMILES	BAZ2B inh	HP1b binding inh	JMJD2A Tudor	Six1-Eya2 inh	G9a inh	CtBP-E1A inh
O=C(Cc1nnc(CNC(=O)c2ccccc2)o1)Nc1cc(C(F)(F)F)ccc1Cl	nt	nt	-8.2%	nt	nt	nt
CC(C)Cc1csc(=S)[nH]1	nt	6.1%[57 µM]	3.98µM*	6.7	nt	5.4
N#Cc1c(NC(=O)C2CC(c3ccccc3Cl)=NO2)sc2c1CCC2 (configuration not stated)	0.6%	-26.2%	-23.3%	-0.6	?	-17.0
Cc1sc2c(c1C)c(=O)n(-c1cccc(C(F)(F)F)c1)c(=O)n2Cc1ccccc1C#N	33.5%	50.1%	-14.0%	nt	24.0%[59 µM]	nt
O=c1c2cc3c(nc2ncn1Cc1ccccc1F)CCCC3	-5.6%	11.4%[57 µM]	-10.5%	nt	9.3%[59 µM]	nt
COC(=O)Nc1ccc(S(=O)(=O)NCc2ccccn2)cc1	-11.9%	-5.9%	5.62µM*	4.8	13.8%	7.8
COc1ccc(CCNc2nc(-c3sc(C)nc3C)cs2)cc1OC	31.6µM*	?	3.16µM*	-20.8	10µM*	-10.4
Clc1ccc(CSc2nnc(-c3cccnc3)n2Cc2ccco2)c(Cl)c1	-24.1%	2.7%	-14.2%	-10.0	35.5µM*	-0.5
COc1cc(/C=N/NC(=O)CSc2n[nH]c(=O)[nH]c2=O)cc(OC)c1O	1.8%	27.5%	-3.5%	-25.9	35.5µM*	-27.3
COc1ccc(CN2CCCN(C)CC2)c(OC)c1C	?	?	8.91µM*	-0.4	nt	-0.6
CCOc1ccc(-n2c(=O)c3sc4ccccc4c3n(Cc3cccc(C)c3)c2=O)cc1	24.3%	73.0%	?	nt	42.1%[59 µM]	nt
CO/N=C(/CS(=O)(=O)c1ccc(C)cc1)c1ccc(OC)cc1	-31.5%	44.6%	0.0%[57.1 µM]	-4.7	?	4.2
Cc1ccc(/C=C2/SC(=S)N(CC(=O)Nc3ncc(Cc4ccc(C)cc4)s3)C2=O)cc1	-3.0%	13.6%	-17.6%	4.7	9.9%	-5.4
COc1cc(C(CCN2CCCCC2)c2c(OC)cc(OC)c3c(-c4ccccc4)cc(=O)oc23)cc(OC)c1OC (configuration not stated)	-26.9%	9.6%	?	?	6.7%[59 µM]	-26.0
Cc1ccc2oc3c(c(=O)c2c1)C(c1cccc(Cl)c1)N(CCCN1CCOCC1)C3=O (configuration not stated)	-0.1%	18.7%	-20.0%	4.6	50.1µM*	-0.7
CC1(C(=O)CSc2n[nH]c(-c3ccccc3Cl)n2)CCC(=O)O1 (configuration not stated)	?	nt	nt	nt	10µM*	nt
N#Cc1nc(-c2ccco2)oc1N1CCc2ccccc2C1	25.1µM*	?	?	?	?	-21.0
CCCCn1cnc2cc(NCc3ccccc3Cl)ccc21	35.5µM*	?	39.8µM*	nt	14.1µM*	nt
Cc1ccc2oc(=O)c(/C=C(\O)c3ccco3)nc2c1	-15.0%	36.2%	2.1%	0.0	nt	1.4
COc1ccc(N2CCN(C(=O)C3(S(=O)(=O)c4ccc(C)cc4)CC3)CC2)cc1	-23.4%	-8.6%	-17.5%	-10.3	70.8µM*	-3.2
CN(C)CCn1c(=N)n(CC(O)c2ccc(Cl)c(Cl)c2)c2ccccc21 (configuration not stated)	-8.3%	14.3%	-14.7%	10.0	44.7µM*	-21.3
CCOc1ccc(Oc2nc(NCC(C)C)nc(N3CCOCC3)n2)nn1	0.5%	41.1%	1.0%	nt	16.7%[59 µM]	nt
CC1=C(C(=O)N(C)C)CC(CC(=O)NCc2cccc3ccccc23)C(=O)N1Cc1ccc(F)cc1 (configuration not stated)	nt	nt	nt	-1.2	nt	3.7
COc1ccc(CCNc2nc(-c3ccccn3)cs2)cc1OC	22.4µM*	7.8%[57 µM]	?	-78.8*	?	nt
CCNc1ncc2nc(-c3ccc(OC)cc3)c(=O)n(-c3ccc(OC)cc3)c2n1	nt	nt	nt	nt	2.7%[12.7 µM]	nt
SMILES	BAZ2B inh	HP1b binding inh	JMJD2A Tudor	Six1-Eya2 inh	G9a inh	CtBP-E1A inh
C=CCn1c(O)c(N=O)c2ccccc21	0.6%	32.3%	-7.0%	-0.1	15.7%	-1.2
CCCCCC(=O)Nc1nc(C)c(-c2csc(Nc3cc(Cl)ccc3OC)n2)s1	?	?	?	-12.8	?	-16.5
COc1ccc(Cc2nc(-c3ccc(Br)o3)no2)cc1OC	1.8%	41.0%	-6.3%	5.1	50.1µM*	1.8
COc1ccccc1NC(=O)CN(c1cc(C)cc(C)c1)S(=O)(=O)c1c(C)[nH]c(=O)[nH]c1=O	-12.8%	57.4%	-8.4%	nt	1.9%[59 µM]	nt
Cc1ccccc1COC(=O)c1ccc(-c2nnn(Cc3ccccc3F)n2)cc1	18.3%	134.9%	-4.9%	nt	34.5%[59 µM]	nt
CCOC(=O)c1c(C)[nH]c(C)c1S(=O)(=O)N(C)CC(=O)Nc1cccc(C(F)(F)F)c1	-1.9%	8.2%	-5.8%	nt	-1.3%[59 µM]	nt
Cc1ccc(/C=c2\sc3nc(-c4cccs4)nn3c2=O)o1	-32.5%	0.3%	?	-6.6	17.8µM*	-0.2
CCc1nc2ccc(C(=O)NCc3ccc4c(c3)OCO4)cn2c1N(CCC(C)C)CCN(C)C	nt	nt	nt	0.0	nt	-21.7
O=C(CSc1nc2cc3ccccc3cc2[nH]1)Nc1cccc(C(F)(F)F)c1	0.3%	27.7%	-17.9%	nt	-41.3%[59 µM]	nt
Cc1ccc(C)c(SC2=NS(=O)(=O)c3ccccc32)c1	nt	nt	-6.4%	nt	nt	nt
C#CCNC(=O)C[C@@H]1C[C@@]2(C(=O)OCC)CCCC=C2N(Cc2ccccc2)C1=O	nt	nt	nt	6.4	nt	0.9
COc1ccccc1/C=C/CN1CCOCC1	?	-51.9%	3.16µM*	0.1	?	6.4
CCc1noc(C)c1C(=O)N(C)CC(=O)Nc1cccc(OC)c1	10.0%	32.2%	-5.7%	1.9	15.1%[12.7 µM]	3.4
O=C(O)c1ccc2cccnc2c1O	25.1µM*	2.6%	10µM*	-16.4	nt	-15.7
O=c1[nH]c(/C=C/c2cccc3ccccc23)nc2ccccc12	-14.2%	47.7%	0.0%[57.1 µM]	6.8	31.6%	-9.0
CN(C)c1ccc(C(=O)NNC(=O)c2ccc(Cl)cc2)cc1	?	9.0%	-26.3%	2.4	nt	1.2
Cc1nnc(NC(=O)c2ccc(S(=O)(=O)N3CC(C)OC(C)C3)cc2)o1 (configuration not stated)	25.1µM*	33.7%	2.82µM*	-27.8	8.5%	-21.8
COc1cc(-c2nc3ccccn3c2/N=C/c2cccc(OC)c2O)ccc1O	-15.4%	20.2%	?	6.0	8.9%	-9.9
